Data on five sequences can be found in publication PMC8384837, “Expanding the binding specificity for RNA recognition by a PUF domain”.

The target in one test is PUM1 PUF domain R8-KFC (Homo sapiens, UniProt Q14671 828-1176, N1122K;Y1123F;Q1126C). As to the kind of experiment: yeast three-hybrid, YBZ-1, SC-Leu-His + 0.5 mM 3-AT, 4 days. Particulars: tags: N-Gal4 AD-HA kept; label: inside an RPR1-promoter hybrid RNA with tandem MS2 sites; ssRNA. A digest of the protocol:
(§1)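 The interaction score is the log change in how often each variant appears, from input to selection. Frequencies came from PCR-amplified, Illumina-sequenced repeat regions of Pumilio-1 PUF domain libraries grown in strain YBZ-1 (LexA–MS2 coat fusion, HIS3 reporter) alongside matching RNA elements. Input plates were SC-Leu and selection plates were SC-Leu-His + 0.5 mM 3-AT, each for four days, and the log2 calculation used a pseudocount of 1 where a variant was absent.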
Regarding “GGCUAGAACUAGUGGAUCCCCCGGCGCCCGGCGGCUCGAGCCCGGGUAAGCGUAAAUAGUCUGCAUGCCGCCGGGCGCCAUGCCUGCAGGUCGACUCUAGAAAACAUG”, the binding signal is 6.35 log2 enrichment (interaction score).
As for “GGCUAGAACUAGUGGAUCCCCCGGCGCCCGGCGGCUCGAGCCCGGGUAAGGGUAAAUAGUCUGCAUGCCGCCGGGCGCCAUGCCUGCAGGUCGACUCUAGAAAACAUG”, the binding signal was 2.66 log2 enrichment (interaction score).
Turning to “GGCUAGAACUAGUGGAUCCCCCGGCGCCCGGCGGCUCGAGCCCGGGUAAGUGUAAAUAGUCUGCAUGCCGCCGGGCGCCAUGCCUGCAGGUCGACUCUAGAAAACAUG”, the binding signal is 2.49 log2 enrichment (interaction score).

The target of the next test is PUM1 PUF domain R4-SPN (Homo sapiens, UniProt Q14671 828-1176, N971S;H972P;Q975N). The test is described as above. The conditions noted are these: tags: N-Gal4 AD-HA kept; label: inside an RPR1-promoter hybrid RNA with tandem MS2 sites; ssRNA. The method, boiled down:
as §1
For “GGCUAGAACUAGUGGAUCCCCCGGCGCCCGGCGGCUCGAGCCCGGGUAAGUGUAAAUAGUCUGCAUGCCGCCGGGCGCCAUGCCUGCAGGUCGACUCUAGAAAACAUG”, the binding signal is 2.58 log2 enrichment (interaction score).
In the case of “GGCUAGAACUAGUGGAUCCCCCGGCGCCCGGCGGCUCGAGCCCGGGUAAGUGUACAUAGUCUGCAUGCCGCCGGGCGCCAUGCCUGCAGGUCGACUCUAGAAAACAUG”, the binding signal is 1.41 log2 enrichment (interaction score).
On the same count and under the same terms, with “GGCUAGAACUAGUGGAUCCCCCGGCGCCCGGCGGCUCGAGCCCGGGUAAGUGUAUAUAGUCUGCAUGCCGCCGGGCGCCAUGCCUGCAGGUCGACUCUAGAAAACAUG” the figure was 4.43 log2 enrichment (interaction score).
